Measurements taken from the supplement of paper PMC9694430.
“And” between values parts separate entries of the source, which are not always exact repeats. Identical values can stand only once.

test system: LOC_OS01G13800-cb001; test: thermal shift delta Tm vs DMSO control; higher = stronger stabilization (binding); settings: 12.5 µM; protein concentration 2 µM
Outline: (§1)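 Thermal shift values come from differential scanning fluorimetry on purified rice kinase domains made in E. coli, with melting temperatures obtained from Boltzmann fits. Samples of 19.5 μl held 2 μM kinase, 100 mM potassium phosphate pH 7.5, 150 mM NaCl, 10% glycerol, 5 × SYPRO Orange and compound in DMSO, and were heated from 25°C to 95°C at 0.05°C/s. Each shift is a triplicate mean relative to the DMSO-only protein sample.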
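Note: purified Escherichia coli-expressed rice kinase domain construct.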

**Q.** How did the “thermal shift delta Tm” value turn out when `CS(=O)(=O)c1ccc(-c2cnc(N)c(C(=O)Nc3ccccc3)n2)cc1` was run?
**A.** The value was 0 °C.

**Q.** Which “thermal shift delta Tm” value does the source give for `C=CC(=O)Nc1ccc(CN2C(=O)N(c3cc(OC)cc(OC)c3)Cc3cnc(Nc4ccc(N5CCN(C)CC5)cc4)nc32)cc1` here?
**A.** Its value is 0.56 °C.

**Q.** `c1ccc(-c2[nH]ncc2-c2ccnc3ccccc23)nc1` was tested. Which “thermal shift delta Tm” value did it give?
**A.** Its value is 0.69 °C.

**Q.** For `COc1ccc(Cl)c(Nc2nc3ccccc3nc2NS(=O)(=O)c2cccc(NC(=O)C(C)(C)N)c2)c1` [Pilaralisib (XL147)], which “thermal shift delta Tm” value is on record?
**A.** Its value is 1.9 °C.

**Q.** `CN1CCN(CCOc2cc(OC3CCOCC3)c3c(Nc4c(Cl)ccc5c4OCO5)ncnc3c2)CC1` [Saracatinib (AZD0530)] was tested. Which “thermal shift delta Tm” value did it give?
**A.** The value was 0.11 °C.

**Q.** Which “thermal shift delta Tm” value does the source give for `COc1cc2nccc(Oc3ccc(NC(=O)C4(C(=O)Nc5ccc(F)cc5)CC4)cc3)c2cc1OC` [Cabozantinib malate (XL184)] here?
**A.** Its value is 0.12 °C.

**Q.** `Cc1cc(C)c(/C=C2\C(=O)Nc3ccccc32)[nH]1` [Semaxanib (SU5416)] was tested. Which “thermal shift delta Tm” value did it give?
**A.** Its value is -0.49 °C.

**Q.** `NC(=O)c1ncn([C@@H]2O[C@H](CO)[C@@H](O)[C@H]2O)c1N` [AICAR (Acadesine)] was tested. Which “thermal shift delta Tm” value did it give?
**A.** The value was 0.52 °C.

**Q.** With `CN(c1ncccc1CNc1nc(Nc2ccc3c(c2)CC(=O)N3)ncc1C(F)(F)F)S(C)(=O)=O` as the molecule, how does the “thermal shift delta Tm” value read?
**A.** The value was -0.44 °C and -0.69 °C.

**Q.** How did the “thermal shift delta Tm” value turn out when `O=c1cc(N2CCOCC2)oc2c1ccc1ccccc12` was run?
**A.** The value was 0.55 °C.

**Q.** With `CCn1c(-c2nonc2N)nc2cnc(Oc3cccc(NC(=O)c4ccc(OCCN5CCOCC5)cc4)c3)cc21` as the molecule, how does the “thermal shift delta Tm” value read?
**A.** The value was 0.89 °C.

**Q.** Which “thermal shift delta Tm” value does the source give for `OC1CCC(Oc2cccc3cnc(Nc4ccc5nc[nH]c5c4)nc23)CC1` (stereo not given) here?
**A.** Its value is 0.31 °C.

test system: LOC_OS01G14860-cb001; test: as above; settings: 12.5 µM; protein concentration 2 µM
Outline: as §1

**Q.** Which “thermal shift delta Tm” value does the source give for `COc1cc(N2CCN(C)CC2)ccc1Nc1nccc(-c2cn(C)c3cnccc23)n1` here?
**A.** Its value is 0.92 °C.

**Q.** Which “thermal shift delta Tm” value does the source give for `CN1CCN(c2nc(C3=C(c4c[nH]c5ccccc45)C(=O)NC3=O)c3ccccc3n2)CC1` [Sotrastaurin] here?
**A.** Its value is 3.2 °C.

**Q.** For `CCN(CC)CCCC(C)Nc1nc(C)cc(Nc2ccc3nc(C)cc(N)c3c2)n1` (stereo not given), which “thermal shift delta Tm” value is on record?
**A.** Its value is 0.18 °C.

**Q.** How did the “thermal shift delta Tm” value turn out when `CN(C)C[C@@H]1CCn2cc(c3ccccc32)C2=C(C(=O)NC2=O)c2cn(c3ccccc23)CCO1` was run?
**A.** Its value is 2.41 °C.

**Q.** For `CCn1c2ccccc2c2cc(Nc3ccnc(NCCCN4CCOCC4)n3)ccc21`, which “thermal shift delta Tm” value is on record?
**A.** The value was 0.53 °C.

**Q.** With `O=C1NCCc2[nH]c(-c3ccncc3)cc21` as the molecule, how does the “thermal shift delta Tm” value read?
**A.** Its value is 5.61 °C.

**Q.** With `Oc1cc(O)cc(/C=C/c2ccc(O)c(O)c2)c1` [Piceatannol] as the molecule, how does the “thermal shift delta Tm” value read?
**A.** Its value is 1.02 °C.

**Q.** With `CC(C)(C#N)c1ccc(N2C(=O)OCc3cnc4ccc(-c5cnc6ccccc6c5)cc4c32)cc1` as the molecule, how does the “thermal shift delta Tm” value read?
**A.** The value was 0.26 °C.

**Q.** For `N#CCNC(=O)c1ccc(-c2ccnc(Nc3ccc(N4CCOCC4)cc3)n2)cc1` [Momelotinib (CYT387)], which “thermal shift delta Tm” value is on record?
**A.** Its value is 5.59 °C.

**Q.** With `Cc1cc(C(=O)Nc2nc3cccc(Cl)c3n2[C@@H]2CCCCN(C(=O)/C=C/CN(C)C)C2)ccn1` [Nazartinib (EGF816, NVS-816)] as the molecule, how does the “thermal shift delta Tm” value read?
**A.** The value was 1.27 °C.

**Q.** `COc1cc(OC)cc(N(CCNC(C)C)c2ccc3ncc(-c4cnn(C)c4)nc3c2)c1` was tested. Which “thermal shift delta Tm” value did it give?
**A.** Its value is 0.57 °C.

**Q.** For `O=C1c2ccc(Nc3ccc(F)cc3F)cc2CCc2ccc(OC[C@H](O)CO)cc21` [Skepinone-L], which “thermal shift delta Tm” value is on record?
**A.** The value was 0.36 °C.

**Q.** With `O=C1CCc2c(Oc3ccc4c(c3)[C@@H]3[C@H](O4)[C@H]3c3nc4cc(C(F)(F)F)ccc4[nH]3)ccnc2N1` [Lifirafenib (BGB-283)] as the molecule, how does the “thermal shift delta Tm” value read?
**A.** The value was 5.38 °C.

**Q.** `N#C/C(=C(/N)Sc1ccc(N)cc1)c1ccccc1C(F)(F)F` was tested. Which “thermal shift delta Tm” value did it give?
**A.** Its value is 0.5 °C.

**Q.** How did the “thermal shift delta Tm” value turn out when `COc1ccc(CC(=O)Nc2nc3c(s2)CCc2ccccc2-3)cc1OC` was run?
**A.** The value was 0.9 °C.

**Q.** Which “thermal shift delta Tm” value does the source give for `CCn1c(-c2nonc2N)nc2c(C#CC(C)(C)O)ncc(OC[C@H]3CCCNC3)c21` here?
**A.** The value was 3.95 °C.

**Q.** Which “thermal shift delta Tm” value does the source give for `Cn1cc(-c2ccc3nnc(Sc4ccc5ncccc5c4)n3n2)cn1` here?
**A.** Its value is -0.13 °C.

**Q.** Which “thermal shift delta Tm” value does the source give for `CCc1nc(C(N)=O)c(Nc2ccc(N3CCC(N4CCN(C)CC4)CC3)c(OC)c2)nc1NC1CCOCC1` [Gilteritinib (ASP2215)] here?
**A.** The value was 2.59 °C.

**Q.** `CC(C)(CCCCCC(O)CCCCCC(C)(C)C(=O)O)C(=O)O` was tested. Which “thermal shift delta Tm” value did it give?
**A.** Its value is -0.23 °C.

**Q.** For `CCN1CCN(Cc2ccc(Nc3ncc(F)c(-c4cc(F)c5nc(C)n(C(C)C)c5c4)n3)nc2)CC1`, which “thermal shift delta Tm” value is on record?
**A.** The value was 7.4 °C.

**Q.** With `Cc1cnc(NC(=O)Nc2cc(Br)c(C)cc2OC[C@@H]2CNCCO2)cn1` as the molecule, how does the “thermal shift delta Tm” value read?
**A.** Its value is 0.81 °C.

**Q.** How did the “thermal shift delta Tm” value turn out when `CCn1c(=O)c(-c2ccc(Cl)cc2Cl)cc2cnc(Nc3ccc(N4CCNCC4)c(F)c3)nc21` was run?
**A.** The value was 3.38 °C.

**Q.** With `C=CC(=O)Nc1cccc(Oc2nc(Nc3ccc(N4CCN(C)CC4)cc3OC)ncc2Cl)c1` as the molecule, how does the “thermal shift delta Tm” value read?
**A.** Its value is 0.25 °C.

**Q.** For `CCS(=O)(=O)Nc1ccc2c(c1)/C(=C(/Nc1ccc(CN3CCCCC3)cc1)c1ccccc1)C(=O)N2` [Hesperadin], which “thermal shift delta Tm” value is on record?
**A.** The value was 4.63 °C.

**Q.** With `COCCOc1cnc2ccn([C@H](C)c3nnc4c(F)cc(-c5cnn(C)c5)cn34)c(=O)c2c1` as the molecule, how does the “thermal shift delta Tm” value read?
**A.** The value was 0.15 °C.

**Q.** How did the “thermal shift delta Tm” value turn out when `COc1ccc(-c2cc3c(C)nc(N)nc3n([C@H]3CC[C@H](OCCO)CC3)c2=O)cn1` was run?
**A.** The value was 0.17 °C.

**Q.** With `CS(=O)(=O)c1ccc(-c2cnc(N)c(C(=O)Nc3ccccc3)n2)cc1` as the molecule, how does the “thermal shift delta Tm” value read?
**A.** The value was 5.11 °C.

**Q.** How did the “thermal shift delta Tm” value turn out when `C=CC(=O)Nc1ccc(CN2C(=O)N(c3cc(OC)cc(OC)c3)Cc3cnc(Nc4ccc(N5CCN(C)CC5)cc4)nc32)cc1` was run?
**A.** Its value is 0.97 °C.

**Q.** How did the “thermal shift delta Tm” value turn out when `c1ccc(-c2[nH]ncc2-c2ccnc3ccccc23)nc1` was run?
**A.** The value was 0.36 °C.

**Q.** For `COc1ccc(Cl)c(Nc2nc3ccccc3nc2NS(=O)(=O)c2cccc(NC(=O)C(C)(C)N)c2)c1` [Pilaralisib (XL147)], which “thermal shift delta Tm” value is on record?
**A.** The value was 1.53 °C.

**Q.** `CN1CCN(CCOc2cc(OC3CCOCC3)c3c(Nc4c(Cl)ccc5c4OCO5)ncnc3c2)CC1` [Saracatinib (AZD0530)] was tested. Which “thermal shift delta Tm” value did it give?
**A.** Its value is 0.28 °C.

**Q.** How did the “thermal shift delta Tm” value turn out when `COc1cc2nccc(Oc3ccc(NC(=O)C4(C(=O)Nc5ccc(F)cc5)CC4)cc3)c2cc1OC` [Cabozantinib malate (XL184)] was run?
**A.** The value was 0.34 °C.

**Q.** How did the “thermal shift delta Tm” value turn out when `Cc1cc(C)c(/C=C2\C(=O)Nc3ccccc32)[nH]1` [Semaxanib (SU5416)] was run?
**A.** Its value is 0.24 °C.

**Q.** `NC(=O)c1ncn([C@@H]2O[C@H](CO)[C@@H](O)[C@H]2O)c1N` [AICAR (Acadesine)] was tested. Which “thermal shift delta Tm” value did it give?
**A.** The value was 0.07 °C.

**Q.** Which “thermal shift delta Tm” value does the source give for `CN(c1ncccc1CNc1nc(Nc2ccc3c(c2)CC(=O)N3)ncc1C(F)(F)F)S(C)(=O)=O` here?
**A.** Its value is 4.96 °C and 3.99 °C.

**Q.** For `O=c1cc(N2CCOCC2)oc2c1ccc1ccccc12`, which “thermal shift delta Tm” value is on record?
**A.** The value was 0.74 °C.

**Q.** Which “thermal shift delta Tm” value does the source give for `CCn1c(-c2nonc2N)nc2cnc(Oc3cccc(NC(=O)c4ccc(OCCN5CCOCC5)cc4)c3)cc21` here?
**A.** Its value is 6.06 °C.

**Q.** With `OC1CCC(Oc2cccc3cnc(Nc4ccc5nc[nH]c5c4)nc23)CC1` (stereo not given) as the molecule, how does the “thermal shift delta Tm” value read?
**A.** Its value is 7.5 °C.
